Bioassay records: PubChem, National Center for Advancing Translational Sciences (NCATS)
Hits are enriched below; roughly 14% of the tested compounds scored in any of these assays.
HCMV antiviral: blocks human cytomegalovirus replication; HFF cells, HCMV-luciferase reporter, 72 h; stronger effect = lower value; activity change, negative = inhibition, % at 57.5 µM; hit rate 4.5% among 410,000; AID 1259415; in the data active = activity change below about -60%; inconclusive = no clear call, values can overlap the other calls; inactive = above about -39%
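Steps: HFFs plated, 16 h 37C; compounds added; HCMV-luciferase added to MOI 1 PFU/cell; 72 h 37C; OneGlo reagent, 5 min room temperature; luminescence read, normalized to controls.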
Lassa entry inh: inhibitors of Lassa virus binding or cell entry; Lassa virus pseudotype entry inhibition, cell reporter; Potency, µM (doses to about 37.9 µM), usual class: inhibitors; hit rate 1.2% among 300,000; AID 540256; calls by dose curve; tested in HEK293 cells; also: nearly all actives have a fitted effect of over 50% in size
Marburg entry inh: Marburg virus entry inhibition. hit rate 1.8% among 300,000. Marburg virus pseudotyped entry inhibition, cell reporter. Potency, µM (series often up to 37.8 µM), actives largely listed as inhibitors. AID 540276; calls by dose curve; tested in HEK293 cells
Pf growth 48h: P. falciparum growth inhibition at 48 hours (one generation); P. falciparum luciferase growth in erythrocytes, 48 h; hit rate 5.9% among 310,000; Potency, µM (top dose mostly 28.7 µM), actives largely listed as inhibitors; AID 504832
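Erythrocytes infected with P. falciparum carrying an integrated firefly luciferase reporter (2% hematocrit, 0.1% parasitemia final) were exposed to compounds in RPMI 1640 with 0.5% Albumax at 37 C, 5% CO2. Growth inhibition was scored as reduced luminescence.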
HCV inh: HCV inhibition; Huh7.5.1 HCVcc-Cre infection, luciferase reporter, 44 h; Potency, µM (highest dose often 41.8 µM), hits mostly inhibitors; hit rate 3.4% among 340,000
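Reporter virus HCVcc-Cre (~0.5 moi) infects cells exposed to compound; seeding density 1,000 cells/well with 4 h settling beforehand. Luminescence, 15 sec read, taken 44 h post-infection following a 15 min RT substrate incubation.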
Pf growth 96h: P. falciparum growth inhibition at 96 hours; P. falciparum luciferase reporter growth, 96 h; hit rate 6.9% among 320,000; AID 504834; Potency, µM (titrated, usually from 28.7 µM), usual class: inhibitors
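Cell-based qHTS: luciferase-tagged P. falciparum in erythrocytes (2% hematocrit, 0.05% parasitemia final) incubated with compounds for 96 hours, 37 C, 5% CO2; luciferase detection reagent then added and luminescence measured.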
Numbers stand for hits; - = inactive; ? = inconclusive; . = no result given. Unless noted, calls follow the shape of the dose curve; as a rule, active = well fitted inhibition curve with a large enough effect; inconclusive = small, poorly fitted or top-dose-only effect, or another doubt; inactive = no such curve, though single readings can be large or run the other way.

SMILES	HCMV antiviral	Lassa entry inh	Marburg entry inh	Pf growth 48h	HCV inh	Pf growth 96h
Cc1cc(Nc2cccc(F)c2)nc(N2CCOCC2)n1	-	.	.	-	3.5µM	-
COc1ccc(/C=N/Nc2cc(C)nc3ccccc23)cc1	-104	?	?	0.74µM	?	-
Cc1sc(NC(=O)C2CC(=O)N(Cc3ccco3)C2)nc1-c1ccccc1 (stereo not drawn)	-	.	.	.	.	.
COc1cc(CNc2ccc3[nH]c(=O)[nH]c3c2)ccc1OCc1cccc(C)c1	-66	?	-	-	6.3µM	-
Cc1cccc(COc2ccc(/C(O)=C3\C(=O)C(=O)N(CCN(C)C)[C@H]3c3ccncc3)cc2)c1	.	.	-	.	.	.
CCC1CN(C(=O)N2CCC(C(=O)NCc3ccc(F)cc3)CC2)c2ccccc2O1 (stereo not drawn)	-	.	.	?	-	?
CCOc1ccc(C(=O)Nc2ccccc2-c2ccccc2)cc1Cl	-	-	-	-	-	-
Cc1cccc(NC(=O)c2ccc3c(c2)OCCO3)c1	-	?	7.9µM	-	-	?
O=C(NCc1ccccc1)c1ccc(N2CCC3(CC2)CC(c2ccc(Cl)cc2)=NO3)c([N+](=O)[O-])c1	?	.	.	?	4.5µM	?
COc1cc(CSc2ncc(CO)n2Cc2ccc(C)cc2)cc(OC)c1	-	-	.	.	.	.
COc1cc(OC)cc(C(=O)NNC(=O)NC2CCCCC2)c1	-	?	-	-	-	10µM
CCOc1cc(C(=O)Nc2ccc(NC(=O)c3cc4ccccc4o3)c(OC)c2)cc(OCC)c1OCC	-	-	.	.	.	.
COc1cnc(-c2ccccn2)nc1Sc1ccc(C)cc1	-81.1	?	6.31µM	11.7µM	?	?
COc1cccc(-c2c(NC(=O)c3ccco3)oc3ccccc3c2=O)c1	-	.	.	-	0.32µM	-
CN1CCN(C(=O)c2ccc3c(c2)N(Cc2ccc(Cl)cc2)C(=O)c2ccccc2S3(=O)=O)CC1	-	-	-	.	.	.
Cc1ccc(Nc2ccc(N3CCN(C(=O)c4ccc([N+](=O)[O-])cc4Cl)CC3)nn2)cc1	-	?	.	.	.	.
COc1ccc(-c2cc(C(=O)NCc3ccc(C(F)(F)F)cc3)[nH]n2)c(C)c1	-	.	.	.	.	.
C[n+]1cccc(/C=N/NC(=O)CC23CC4CC(CC(C4)C2)C3)c1	?	-	-	?	-	0.59µM
Cc1ccc(NC(=S)NC(=O)c2ccc(Br)o2)c(C)c1	-	-	-	-	-	13µM
Cc1ccc(S(=O)(=O)N2C[C@H]3n4c(=O)ccc(=O)n4C[C@H](OC(=O)Nc4cccs4)[C@@]3(O)C2)cc1	-	.	.	.	.	.
N#Cc1ccc(COC(=O)CSc2nnc(C3CCCCC3)n2N)cc1	-	-	-	-	-	-
CC1CN(C(=O)COC(=O)[C@@H](NC(=O)c2ccccc2Cl)C(C)C)CC(C)O1 (stereo partly drawn)	-	-	-	.	-	.
CN(c1ccc(C(=O)NCCCn2ccnc2)cc1)S(C)(=O)=O	-	.	.	-	-	-
COc1ccc(C(=O)NCC2(c3ccc(OC)c(OC)c3)CCCC2)c(OC)c1	-	.	.	12µM	14µM	?
N/N=C/C(=N\Nc1ccc(Cl)cc1)C(=O)c1ccncc1	-	?	?	?	22µM	?
SMILES	HCMV antiviral	Lassa entry inh	Marburg entry inh	Pf growth 48h	HCV inh	Pf growth 96h
CCC/C=N/NC(=O)CNC(=O)c1ccccc1Cl	-68	-	-	-	-	-
CCOC(=O)c1c(NC(=O)CSc2nc3cc(Cl)ccc3s2)sc(C(C)=O)c1C	-61	-	-	-	-	-
CC(=O)OC1CN2CCC1CC2 (stereo not drawn)	.	.	.	-	.	4.78µM
O=C(c1ccco1)N1CCN(c2nc(C(F)(F)F)nc3c2nnn3Cc2ccccc2)CC1	-76	?	?	9.3µM	4µM	.
CN1C(=O)C(O)(CC(=O)c2cccnc2)c2ccccc21 (stereo not drawn)	-	-	?	-	-	?
C[C@@H](N)C(=O)NC[C@H]1O[C@@H](n2cnc3c(N)ncnc32)[C@H](O)[C@@H]1O	-	.	.	.	-	.
O=[N+]([O-])c1ccc(C[n+]2c(-c3ccccc3)cc(-c3ccccc3)cc2-c2ccccc2)cc1	-63	.	.	1.2µM	10µM	0.93µM
CCN(CC)S(=O)(=O)c1cc(NC(=O)C2CC(=O)N(Cc3ccccc3)C2)ccc1Cl (stereo not drawn)	-63.0	.	.	10.4µM	11.2µM	?
COC(=O)c1cc2oc3ccccc3c2n1Cc1nc(-c2cccc(C)c2)oc1C	-	.	?	.	.	.
O=C(CN1CC[n+]2c(-c3cccs3)csc21)c1ccc(Br)cc1	-	-	?	13µM	?	-
COc1ccc(-c2c(-c3ccccc3)c(C(=O)C(=O)NCCCN(C)C)n3ccc4cc(OC)c(OC)cc4c23)cc1OC	-96.5	-	?	.	?	2.94µM
CCCC(=O)NC(c1cccs1)c1cc([N+](=O)[O-])c2cccnc2c1O (stereo not drawn)	-99.3	?	?	?	?	-
CCN(C(=O)C1CCCN(c2nc(-c3ccc(OC)cc3)no2)C1)c1ccccc1F (stereo not drawn)	-	.	.	?	?	?
Cc1nc2c(ccc3nc(NC(=O)Cc4ccccc4)sc32)s1	-	?	?	-	10µM	-
O=C(c1ccc(C(F)(F)F)cc1)N1CCC(=O)N([C@H](COCc2ccc(Cl)cc2)Cc2ccccc2)CC1	-	.	.	.	.	.
